The source of these data is PubChem BioAssay (NCI).

This is part of a sample that, as a whole, favours compounds with a hit. Of some 83,000 tested, about 20% had one in any assay.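 Note: values are percent growth. 100 is the growth of untreated cells, values between 100 and 0 indicate rising inhibition; between -100 and 0 indicates cell death.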 Unmarked numbers belong to inactive results. Active and inactive are the calls of the source.

The test relates to SNB-19 CNS. The experiment in a line: NCI-60 one-dose screen, 48 h (100 = growth as untreated, 0 = no growth, -100 = all killed). As to conditions: 10 µM. On the procedure: Growth inhibition of the SNB-19 human tumor cell line is measured as a screen for anti-cancer activity. Cells are grown in 96 well plates and exposed to the test compound for 48 hours. Compounds are tested at a single concentration, which is 10^-5 M for most compounds. The reported endpoint is percent growth (GI% or GIPRCNT), where numbers from 0 - 100% represent growth inhibition, and numbers from -100% - 0 represent cell death. For example, a value of 40 represents 60% growth inhibition. A value of 0 means no net growth occurred over the course of the experiment. A value of -40 indicates 40% of cells at the beginning of the experiment died by the end of the experiment. A value of -100 means all cells are dead at the end of the experiment.
NCI-60 Human Tumor Cell Lines Screen was performed using the standard one-dose NCI protocol, which is described in more detail at https://dtp.cancer.gov/discovery_development/nci-60/default.htm.
Compounds with GIPRCNT values below 10 were considered active. Activity score was based on GIPRCNT using the following formula: […]
Score is 0 for GIPRCNT values of 100 or above, 50 for GIPRCNT values of 0, and 100 for GIPRCNT values of -100.
For the compound `COc1cccc(C2(C)Nc3ccccc3-c3nc4ccccc4n32)c1` (stereo not given), the growth was 105%.
As for `CCN(CC)c1ccc(/C=C/C2=[N+](C)c3ccccc3C2(C)C)c(C)c1`, the growth is 20.6%.
In the case of `CC(=O)Nc1nc(C)c(C(=O)N/N=C/c2cccn2C)s1` it was 117%.
`C=CCNCCCN1C(=O)c2ccc3c4c(ccc(c24)C1=O)C(=O)N(CCCNCC=C)C3=O`: the growth is -91.2% (active).
On to `O=c1[nH]c(=O)n(C2C[C@@H](O)[C@@H](CO)O2)cc1F` (stereo not given in full), for which the growth is 41.6%.
For `COc1cc(N=C2C(=O)N(Cc3ccccc3)c3ccccc32)cc(OC)c1OC` the value was 95.1%; for `Cc1nn2c(/C=C3/C(=O)Nc4ccc(Cl)cc43)c(-c3ccccc3)nc2s1`, 82.4%.
For `CC(C)OCc1cc(CN2CCN(c3cccc(Cl)c3)CC2)c(O)c2ncccc12` the value was 19.6%; for `O=[N+]([O-])C1CC2C=CC1C2` (stereo not given), 109%.
Turning to `O=C1/C(=C/c2cccs2)CCC/C1=C\c1cccs1`, the growth was 105%.
Take `NC(=O)C12C(=O)NC(=O)C1(C(=O)O)C21CCCC1` (stereo not given): the growth is 99.3%.
In the case of `COc1ccc(-c2nc(-c3nc4ccc(OC)cc4[nH]3)c3ccccn23)cc1` it was 85.5%.
On to `COc1ccc(/C=C(\c2cc(OC)c(OC)c(OC)c2)c2nnc(-c3cccs3)o2)cc1`, for which the growth is 52.3%.
With `CCc1ccc(Nc2cc(C)nc3nc(C)nn23)cc1`, the growth is 15.4%.
As for `c1ccc(CC(NCCNC(Cc2ccccc2)c2ccccc2)c2ccccc2)cc1` (stereo not given), the growth is 44.4%.
For `O=S(=O)(NCl)c1ccccc1` the value was 104%.
For `O=[N+]([O-])c1ccc(Br)o1` the value was 107%; for `Cc1ccc(S(=O)(=O)N2CCc3ccccc3CC2)cc1`, 68%; for `N/C(=N\O)c1cn(C2OC(CO)C(O)C2O)c2ncnc(N)c12` (stereo not given), 16.5%.
For `C=CCNC(=S)NN` the value was 94.4%; for `Cc1nc(Nc2nc3ccccc3o2)nc(-c2cccc([N+](=O)[O-])c2)c1C(=O)Nc1ccc(F)c(Cl)c1`, 11.7%.
Regarding `CC(=O)N(O)c1ccc(/C=C/c2ccccc2)cc1`, the growth is 32.3%.
In the case of `Cc1ccccc1C1=N[C@@H](Cc2ccccc2)C(=O)c2c(nc3ccccn23)N1` it was 109%.
For `CCOC(=S)Sc1ccc([N+](=O)[O-])cc1[N+](=O)[O-]` the value was 111%.
In the case of `CCCCCCCCCCCC(c1ccccc1)N(C)C` (stereo not given) it was 95.1%; in that of `CCCCCCCOc1cccc(/C=C2/C(=O)N=C3SCCCN32)c1`, 63.4%; in that of `COc1ccc(-c2cc(/C=C/C(=O)c3ccc(N)cc3)[nH]n2)cc1OC`, 51.6%.
With `COc1ccc2nc(NC(=O)Nc3c(F)cccc3F)sc2c1`, the growth is 97.2%.
`CC[C@@]1(C(N)=O)CC2C=CC1C2` (stereo not given in full): the growth is 107%.
In the case of `COc1ccc(-c2[nH]ncc2/C=C/c2cc(C(F)(F)F)[nH]c(=O)n2)cc1` it was 91%; in that of `Nc1nc(SCC#CCCl)c2[nH]cnc2n1`, 57.1%; in that of `Cc1nc(N)sc1Sc1nc2ccc(Cl)cc2c(=O)n1-c1ccc(Oc2ccccc2)cc1`, 69.4%.
For the compound `CCOc1cc(Br)c(C(C)NC(=O)c2cccc(OC)c2)cc1OCC` (stereo not given), the growth was 98.3%.
On to `COC(=O)c1c(C)nc(Nc2nc3ccccc3s2)nc1-c1ccc(Cl)cc1Cl`, for which the growth is 92.3%.
For `O=C1/C(=C/c2ccc(O)cc2)Cc2ccc(Cl)cc21` the value was 93.9%; for `CCOC(=O)c1cc2c(n1Cc1cc(OC)cc(OC)c1)-c1oncc1CC2`, 38.7%.
With `OC(CNC1CCCC1)Cn1c2ccccc2c2ccccc21` (stereo not given), the growth is 33.8%.
Consider `COc1ccc(-c2csc(-c3cc(Cl)cc(Cl)c3Cl)n2)cc1`, for which the growth is 103%.
In the case of `COc1ccc(N2CCN(c3nc(-c4ccccc4)c(C#N)c(=O)[nH]3)CC2)cc1` it was 103%; in that of `N#CN1CC[C@H](C(=O)Nc2ncc(-c3ccccc3)s2)C1`, 12.4%.
